Measured values from PubChem BioAssay AID686978 (National Center for Advancing Translational Sciences (NCATS), 2013).
In all, about 420,000 compounds went through this assay and about 64,000 (15%) were called active. Inconclusive results (about 27%) are left out. Calls come from the whole dose curve; as a rule, active = well fitted inhibition curve with a large enough effect; inconclusive = small, poorly fitted or top-dose-only effect; inactive = flat fitted curve, though single readings scatter. The list is a sample of the results.

assay: qHTS for Inhibitors of human tyrosyl-DNA phosphodiesterase 1 (TDP1): qHTS in cells in absence of CPT; conditions: DT40 Tdp1-/- hTDP1 cells, no CPT, ATP luminescence, 48 h; activity change, negative = growth inhibition: at 46.2 µM (top of the series); note: nearly all actives have a fitted effect of over 55% in size
How it was run: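 Chicken DT40 Tdp1-/- cells complemented with human TDP1, screened without camptothecin (DMSO vehicle only), 400 cells/well. Compounds pin-transferred, cells incubated at 37 °C for at least 48 hr. Growth read as ATP-dependent luminescence (CellTiter-Glo, 30 min at RT).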
% is set by controls: 0 for no effect and ±100 for the full control effect; potency is the fitted concentration of half-maximal effect.

Compound | activity change, negative = growth inhibition | Potency
CCOc1cc(/C=N/NC(=O)OC)ccc1OCCSc1ccc(Cl)cc1 | -27.1% (inactive) | 
OCCC1CN(Cc2ccccc2-c2ccco2)CCN1Cc1ccsc1 (stereo not given) | -34.4% (inactive) | 
CC1(C)CC(=O)C=C(N2CCOCC2)C1 | 20.4% (inactive) | 
CC[C@@H]1CC2=C(C(=O)OC(C)(C)O2)[C@@H](CC)O1 | -9.09% (inactive) | 
COc1ccc(OC)c(NC(=O)C2CCN(S(=O)(=O)c3ccc(C)cc3)CC2)c1 | -19.3% (inactive) | 
Cc1ccc(-c2nc(CSCC(=O)NC3CCN(Cc4ccccc4)CC3)c(C)o2)cc1 |  | 16.4 µM (active)
CC1CCN(c2ccc3c(c2)S(=O)(=O)c2cc(C(=O)O)ccc2C3=O)CC1 | -0.649% (inactive) | 
Cc1ccc2c(c1)C1C[N+](C)(CC(=O)c3ccccc3)CCC1N2C(=O)c1ccccc1Cl (stereo not given) | 8.16% (inactive) | 
CCC(C(=O)Nc1cccc(-c2nc3cccnc3s2)c1C)c1ccccc1 (stereo not given) |  | 20.6 µM (active)
Cc1cc(C)c(NC(=O)C[N+](C)(C)CC(O)COc2cccc3ccccc23)c(C)c1 (stereo not given) |  | 18.4 µM (active)
CC(C)Oc1c(Br)cc(Br)cc1/C=N/NC(N)=S |  | 5.8 µM (active)
O=C(O)c1ccc2c3c(cccc13)C(=O)N(OS(=O)(=O)c1ccccc1)C2=O | 7.65% (inactive) | 
NC(=O)C1(Nc2ccccc2Cl)CCCC1 | 3.37% (inactive) | 
O=C(c1ccc(Cl)c(S(=O)(=O)N2CCCCCC2)c1)N1CCN(c2ccc(O)cc2)CC1 | -47.4% (inactive) | 
Cc1nc(NCCN)c(C#N)c2c1COC(C)(C)C2 | -19.8% (inactive) | 
CCOc1ccc2nc(NCCNS(=O)(=O)c3ccccc3)c(C#N)cc2c1 | -18.8% (inactive) | 
O=c1c2cc(Br)ccc2nc(-c2cccc(Cl)c2)n1O |  | 23.1 µM (active)
COc1ccc(-n2c(Cc3cccn3C)nnc2SCC(=O)Nc2cc(C)cc(C)c2)cc1 | -1.68% (inactive) | 
O=C(C1CCCN(S(=O)(=O)c2ccccc2)C1)N1CCN(c2ccc(F)cc2)CC1 (stereo not given) |  | 11.6 µM (active)
O=C(Nn1cnc2ccccc2c1=O)c1ccccc1 | 0.973% (inactive) | 
c1ccc(Nc2nc(-c3ccncc3)cs2)nc1 |  | 16.4 µM (active)
O=C(N/N=C/c1ccsc1)c1cc(O)cc(O)c1 | -1.03% (inactive) | 
Nc1scc[n+]1Cc1cccc2cccnc12 | 0.571% (inactive) | 
Cc1ccc(SCC2=NNC(=O)C2)cc1 | -8.57% (inactive) | 

Compound | activity change, negative = growth inhibition | Potency
CCN(CC(=O)Nc1cc(Cl)ccc1C)C(=O)CN1C(=O)NC2(CCCC2)C1=O | -2.6% (inactive) | 
O=C(c1cn(-c2ccccc2)nc1-c1cc2ccccc2oc1=O)N1CCOCC1 | -18.8% (inactive) | 
CCCCn1c(N)c(N(CCOC)C(=O)COc2c(C)cccc2C)c(=O)[nH]c1=O | -10.6% (inactive) | 
COc1ccccc1OCc1ccc(C(=O)N2CCN(C)CC2)o1 | 6.37% (inactive) | 
O=C(O)C(=Cc1ccc([N+](=O)[O-])cc1)CCc1ccccc1 | -10.6% (inactive) | 
COc1ccc(N2CCN(CCNC(=O)Nc3cc(Cl)ccc3Cl)CC2)cc1 | -3.29% (inactive) | 
COC(=O)COc1ccc(C2NC(=O)NC(C)=C2C(=O)NCc2ccccc2)cc1OC (stereo not given) | 7.11% (inactive) | 
O=C(O)C(c1cccs1)C1(O)CCCCC1 (stereo not given) | -1.75% (inactive) | 
CC(NC(=O)CNC(=O)Cc1cccc2ccccc12)c1ccc(S(N)(=O)=O)cc1 (stereo not given) | 15.6% (inactive) | 
O=C(NC1CCCC1)c1ccc(Br)s1 | -11.5% (inactive) | 
NNC(=O)c1nnn(-c2nonc2N)c1CN1CCCC1 | -26.6% (inactive) | 
Cc1ccc(NC(=O)Cn2nc(C)c3ccccc3c2=O)c(C)c1 |  | inactive
Cc1cc(NC(=O)CCC(=O)N(c2cccc(F)c2)C(C(=O)NC2CCCC2)c2ccncc2)no1 (stereo not given) | -2.57% (inactive) | 
CNC(=O)NC(=O)CSc1nnc(-c2ccc(F)cc2)n1CC1CCCO1 (stereo not given) | -4.38% (inactive) | 
Cc1cc(Nc2ccccc2)n(CCC#N)n1 | -13.7% (inactive) | 
COCC1CCCN(C(=O)c2ccc3oc(C(C)C)nc3c2)C1 (stereo not given) | 6.37% (inactive) | 
CNC(=O)c1ccc2nc(NC(C)=O)sc2c1 | -18.8% (inactive) | 
c1ccc(-c2[nH]ncc2-c2nc3ccccc3[nH]2)cc1 | 6.23% (inactive) | 
O=C(O)CSc1nccc2ccccc12 | -14.4% (inactive) | 
N#CCCN1CCN(S(=O)(=O)c2ccc(S(=O)(=O)NC3CCCCC3)cc2)CC1 | -18.6% (inactive) | 
CCN(CCCNC(=O)Cn1ncc2c([nH]c3ccccc32)c1=O)c1cccc(C)c1 | -22.4% (inactive) | 
CC(C)C(C)(C#N)NC(=O)CSc1nncn1-c1ccccc1 (stereo not given) | -26.6% (inactive) | 
C=CCC(NCc1ccco1)c1ccc(OC)cc1 (stereo not given) | -9.38% (inactive) | 
CC(=O)NC12CC3CC(C1)CC(C(=O)N1CCN(C(=O)c4ccco4)CC1)(C3)C2 | 22.3% (inactive) | 

Compound | activity change, negative = growth inhibition | Potency
COc1ccc(CCNC(=O)c2ccco2)cc1 | -29.5% (inactive) | 
CN(C)Cc1ccccc1C1(O)c2ccccc2CSc2ccccc21 (stereo not given) |  | 23.1 µM (active)
Cc1cc(C(=O)OCC(=O)Nc2nnc(C(C)C)s2)c2ccccc2n1 | -1.36% (inactive) | 
CC[C@]1(C(=O)OC)[C@H]2C(=O)N(C)C(=O)[C@H]2[C@H]2CN(C)C(=NCc3ccccc3)N21 | -2.94% (inactive) | 
Nc1ccc(OCC(O)C[n+]2ccc(CCS(=O)(=O)[O-])cc2)cc1 (stereo not given) | -3.67% (inactive) | 
CCOc1ccc(N(CC(=O)Nc2cccc(OC)c2)S(C)(=O)=O)cc1 | 9.81% (inactive) | 
COc1cccc(NC(=O)CN(C)C(=O)CSCc2nc3scc(-c4cccs4)c3c(=O)[nH]2)c1 | 1.04% (inactive) | 
CCCCc1ccc(S(=O)(=O)NC(=O)C2(C)CCN2C(=O)c2ccccc2)cc1 (stereo not given) | -2.64% (inactive) | 
CCN1CCN(CCNC(=O)c2ccc3c(c2)NC(=O)/C(=C\c2cccc(Cl)c2)S3)CC1 |  | 16.4 µM (active)
O=C1NN(c2ccccc2)C(=O)/C1=C/c1ccc(-c2cccc(C(=O)O)c2)o1 | 4.78% (inactive) | 
NS(=O)(=O)c1ccc(NC2=CC(c3ccc(F)cc3)N(c3ccc(S(N)(=O)=O)cc3)C2=O)cc1 (stereo not given) | 15.4% (inactive) | 
CCOc1ccc(-c2nc(C)sc2CC(=O)O)cc1 | -5.66% (inactive) | 
COc1ccc(-c2cc(C(=O)NCCCN3CCOCC3)no2)cc1 | -21.3% (inactive) | 
O=S(=O)(c1ccc(Cl)cc1)c1nc(-c2ccco2)oc1N1CCCCC1 |  | 23.1 µM (active)
CC(=O)c1ccc(NC(c2ccc(F)cc2)c2nnc(-c3ccccc3)o2)cc1 (stereo not given) |  | 8.2 µM (active)
O=C(C[C@H]1C[C@H](C(=O)N2CCOCC2)[C@@]2(CCC3CCCC3)c3[nH]c4ccc(Cl)cc4c3CCN2C1=O)NCc1ccco1 |  | 23.1 µM (active)
CC(C)(C)c1ccc(C(=O)C[n+]2cccc3cc(Cl)ccc32)cc1 |  | 4.47 µM (active)
Cc1[nH]c2ccccc2c1C(=O)CN1CCCC(C)C1 (stereo not given) | -28.9% (inactive) | 
Cc1ccc(NC(=O)C(CC(=O)O)C2CCCO2)c(C)c1 (stereo not given) | 0.0591% (inactive) | 
Cc1ccc(S(=O)(=O)N(Cc2nc(-c3ccc(Cl)cc3)no2)C2CCCCC2)cc1 |  | 16.4 µM (active)
O=C(CCN1C(=O)c2ccccc2C1=O)NCCCn1ccnc1 | -7.45% (inactive) | 
CCc1nc2ccc(C(=O)N(C)Cc3ccco3)cn2c1N(C)C(=O)Cc1ccccc1 | -17% (inactive) | 
